Screens deposited in PubChem by National Center for Advancing Translational Sciences (NCATS).
Rows were chosen to be rich in hits. Some 7.5% of all compounds tested hit in one or more screens of this group.
RORgamma inh – qHTS for inhibitors of ROR gamma transcriptional activity | Nuclear receptor ROR-gamma (Mus musculus), P51450 | Drosophila S2 Gal4-RORgamma UAS-luciferase reporter, 20 h | Potency, µM (doses to about 53.6 µM), hits mostly inhibitors | 310,000 compounds, 5.4% hits | AID 2551, 2010; further: nearly all actives have a fitted effect of over 60% in size
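Schneider cells (Drosophila), stable Gal4 DBD–ROR gamma + UAS-luc; 1 hr cmpd preincubation; Cu2+ induction 700 uM final; 20 hr ambient; luminescence.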
ELG1 repair inh – qHTS screen for small molecules that inhibit ELG1-dependent DNA repair in human embryonic kidney (HEK293T) cells expressing luciferase-tagged ELG1. HEK293T ELG1-luciferase reporter, luminescence, 16 h; DNA damage induced by 5-fluorouridine. 330,000 compounds, 2.3% hits. AID 504467, 2011. Potency, µM (highest dose often 46.1 µM), actives largely listed as inhibitors; further: nearly all actives have a fitted effect of over 55% in size
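5-Fluorouridine DNA damage + compound/DMSO, 2,000 cells/well, 16 h, 37 °C/5% CO2. ONE-Glo, 30 min RT, luminescence. Readout = decrease in reporter signal.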
Gal4-VP16 FLuc – VP16 counterscreen qHTS for inhibitors of ROR gamma transcriptional activity. Drosophila S2 Gal4-VP16 UAS-luciferase, luminescence, 20 h. Potency, µM (top dose mostly 53.6 µM), most hits filed as inhibitors. 310,000 compounds, 3.5% hits. AID 2546, 2010;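 further: Gal4-VP16 expression switched on by copper sulfate through the metallothionein promoter; nearly all actives have a fitted effect of over 50% in size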
B2AR arrestin – qHTS assay of beta-arrestin-biased ligands of beta2-adrenergic receptor; 330,000 compounds, 0.02% hits; AID 492947, 2010; Beta-2 adrenergic receptor (Homo sapiens), P07550; beta-arrestin recruitment to beta2AR, cell-based reporter; Potency, µM (series often up to 46.1 µM), actives largely listed as activators; further: nearly all actives have a fitted effect of over 65% in size
Target sequence (P07550 whole entry, looked up): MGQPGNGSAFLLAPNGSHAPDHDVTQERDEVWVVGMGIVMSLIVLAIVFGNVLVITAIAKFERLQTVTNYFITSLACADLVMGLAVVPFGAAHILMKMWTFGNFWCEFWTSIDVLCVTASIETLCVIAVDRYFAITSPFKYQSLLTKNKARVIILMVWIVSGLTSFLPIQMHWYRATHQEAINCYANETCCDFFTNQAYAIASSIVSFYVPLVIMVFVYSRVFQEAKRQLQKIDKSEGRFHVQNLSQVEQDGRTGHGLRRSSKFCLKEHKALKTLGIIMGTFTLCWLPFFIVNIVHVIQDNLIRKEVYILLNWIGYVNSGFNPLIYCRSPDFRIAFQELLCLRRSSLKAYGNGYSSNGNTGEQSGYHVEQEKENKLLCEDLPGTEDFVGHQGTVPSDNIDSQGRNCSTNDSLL
TSHR antag – Antagonists of the Thyroid Stimulating Hormone Receptor: HTS campaign. 330,000 compounds, 0.2% hits. TSHR-expressing cells, TSH-stimulated cAMP HTRF, 2 h; hits give low values. AID 504810, 2011. activity change, negative = inhibition, % at 11.5 µM;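 active means activity change below a set negative limit, meaning inhibition stronger than a set level, cut at about -70% in these data; inconclusive means activity change between two set negative limits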
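Competitive HTRF cAMP read-out (cryptate anti-cAMP antibody, cAMP-d2; 30 min, room temperature) in freshly harvested TSHR cells. Compounds added before TSH at EC80 (4nM final), followed by 2 hours' incubation at 37 deg C.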
A number is an active result; i = inactive; ? = inconclusive; nt = not tested or not shown; [ ] = remark or other dose. Unless noted, the call rests on the fitted dose curve; in most records, active means well fitted curve in the direction sought with a large enough effect; inconclusive means small, poorly fitted or top-dose-only effect, or another doubt; inactive means no such curve, though single readings can be large; an effect the other way counts as inactive or inconclusive.

SMILES	RORgamma inh	ELG1 repair inh	Gal4-VP16 FLuc	B2AR arrestin	TSHR antag
CCCN1C2CCCC1CC(NC(=S)Nc1cccc(C)c1C)C2 (stereo unspecified)	i	i	i	i	i
Cc1onc(-c2ccccc2Cl)c1C(=O)NNC(=O)c1ccc(F)cc1	i	i	i	i	i
O=C(Nc1cccc(Cl)c1)Nc1nnc(-c2ccncc2)s1	?	?	i	i	-73.3
COC(=O)c1ccc(C(NC(=O)OCc2ccccc2)/C(=C/[C@@H](C)C(=O)N(C)Cc2cccnc2)c2cccnc2)cc1 (stereo partly specified)	i	nt	i	nt	nt
N#CC1=C(SCC(=O)c2ccccc2)NC2=C(C(=O)CCC2)C1c1ccco1 (stereo unspecified)	?	i	?	i	i
Cc1ccc(NC(=O)c2cc(N3C(=O)C=CC3=O)ccc2N2CCOCC2)cc1	7.08µM	i	7.94µM	i	i
S=c1[nH]nc(CSc2nc3ccccc3s2)n1Cc1ccccc1	3.98µM	i	i	i	i
O=C(N/N=C/c1ccccc1O)C1(O)c2ccccc2-c2ccccc21	0.56µM	?	0.79µM	i	i
Cn1cccc1C(=O)N1CCC[C@@]2(CCN(c3ccccc3)C2)C1	i	nt	i	nt	nt
CCOC(=O)c1c(C)oc2c1c1c(c3ccccc32)OCN(Cc2ccccn2)C1	7.08µM	?	11.2µM	i	i
Cc1cc(Cl)ccc1NC(=S)N1CCN(Cc2ccccc2)CC1	11.2µM	i	12.6µM	i	i
Cc1cc(C)nc(/N=C(\N)Nc2ccc3c(c2)OCCO3)n1	i	i	i	i	i
CC(NC(=S)Nc1ccc(OC(F)F)cc1OC(F)F)C(C)(C)C (stereo unspecified)	7.9µM	i	16µM	i	i
O=C(NC1CCCCC1)c1cc2ccccc2cc1O	i	i	i	i	i
Cc1nn(-c2ccccn2)c(N)c1N=O	11µM	i	?	i	i
CC1(c2ccc(Cl)cc2)NC(=S)N2C1NC(=S)N2c1ccccc1 (stereo unspecified)	i	i	i	i	i
COc1cc(CNCc2ccccn2)ccc1OCc1ccc(Cl)cc1Cl	11µM	i	i	i	i
CC1(C)Cc2c(sc3c2c(=N)n(Cc2ccco2)c(=O)n3CC(=O)Nc2cccc(Cl)c2)CO1	?	?	i	i	i
NCCCC[C@H](NC(=O)[C@H](CCCN=C(N)N)NC(=O)[C@H](CO)NC(=O)[C@H](CCCN=C(N)N)NC(=O)[C@@H](N)Cc1ccc(O)cc1)C(=O)N[C@@H](Cc1ccc(O)cc1)C(=O)N[C@@H](CO)C(=O)N[C@@H](CO)C(=O)N[C@@H](Cc1c[nH]c2ccccc12)C(=O)N[C@@H](Cc1ccc(O)cc1)C(=O)O	i	nt	i	nt	nt
CCCCCCCNC(=O)C1(CC2CC(c3ccc(Cl)cc3)=NO2)CCN(C(=O)c2cc(OCC)c(OCC)c(OCC)c2)CC1 (stereo unspecified)	i	?	i	i	i
Cc1ccc(NC(=S)N=Nc2c(O)n(C)c3ccc(S(=O)(=O)N4CCOCC4)cc23)cc1	0.708µM	i	1µM	i	i
COc1ccc(Cl)cc1S(=O)(=O)N(C)CC(=O)N1CCOCC1	i	i	i	i	i
COC(=O)NC(CC(C)=O)c1cccc(C)c1 (stereo unspecified)	i[10 µM]	nt	i[10 µM]	nt	nt
Cc1ccc(-c2cc(C(=O)N/N=C/c3ccoc3)c3ccccc3n2)cc1	7.08µM	i	10µM	i	i
CNc1ccc(Cl)cc1C(N)=O	i	i	i	i	i
SMILES	RORgamma inh	ELG1 repair inh	Gal4-VP16 FLuc	B2AR arrestin	TSHR antag
CCOC(=O)c1c(C)[nH]c(C2=NNC(=Nc3ccccc3)SC2)c1C	?	?	11µM	i	i
O=C(CCN1C(=O)/C(=C/c2ccccc2Cl)SC1=S)N1CCCC1	8.91µM	?	i	i	i
CCCn1c(C(C)Nc2nc(-c3ccc(Cl)c([N+](=O)[O-])c3)cs2)nc2ccccc21 (stereo unspecified)	12.6µM	i	?	i	i
COc1c(F)c(F)c(C(=O)Nc2ccc(N3CCN(C(C)=O)CC3)c(Cl)c2)c(F)c1F	i	23µM	i	i	i
Cc1cccc(NC(=S)N=Nc2c(O)n(C)c3ccc(S(=O)(=O)N4CCOCC4)cc23)c1	0.126µM	i	0.708µM	i	i
Cn1c(=O)n(CCCOc2ccc(Br)cc2)c2ccccc21	10µM	nt	?	nt	nt
CCC1CC(/C(C)=N/NC(N)=O)OC1=O (stereo unspecified)	i	i	i	i	i
Cc1cccc(OCc2n[nH]c(=S)n2C2CCCCC2)c1	0.79µM	i	1.3µM	i	i
CC(C)c1ccc(NC(=S)NC2CCCCCC2)cc1	2.2µM	?	16µM	i	i
Cc1cccc(NC(=O)C2CCN(C(=O)c3ccc(Cl)cc3)CC2)n1	nt	i	nt	i	i
NC(=O)c1cc2ccc(O)cc2oc1=Nc1ccccc1	i	2.3µM	?	i	i
CN(C)CCNC(=S)Nc1ccc(Cl)cc1Cl	i	?	i	i	i
O=C(CCSc1ccc(Cl)cc1)c1ccco1	11µM	i	?	i	i
CN1/C(=C\C=N\NC(=O)c2ccccc2Br)C(C)(C)c2ccccc21	0.794µM	i	1.26µM	i	i
COc1cc2cc[n+]3cc4c(OC)c(OC)ccc4cc3c2cc1OC	i	nt	i	nt	nt
COc1ccccc1C(CNC(=O)c1cc(C)nc2ccccc12)N(C)C (stereo unspecified)	i	i	i	i	i
O=C1COCCN1	i	nt	i	nt	nt
O=C(O)c1cc(N/N=C/c2c(O)ccc3ccccc23)ccc1Cl	i	?	i	i	i
CCOC(=O)c1c(-c2ccc(OC)cc2)csc1NC(=O)CCN1C(=O)c2ccccc2C1=O	i	?	i	i	i
O=C(CNC(=S)NC(=O)c1ccccc1Br)c1ccccc1	i	i	i	i	i
COc1ccc(NC(=O)C(c2ccc(Cl)cc2)C(C)C)cn1 (stereo unspecified)	i	i	i	i	i
OCCNc1c2ccccc2nc2c(F)c(F)c(F)c(F)c12	10µM	?	7.9µM	i	i
O=C(c1cc(COc2ccc(F)cc2Cl)on1)N1CCCCCC1	i	?	i	i	i
COc1ccc(C=C2c3ccccc3C(=O)c3ccccc32)c(OC)c1	i	23.1µM	i	i	i
CCc1n[nH]c(=S)n1/N=C/c1c(O)ccc2ccccc12	?	i	20µM	i	i
O=[N+]([O-])c1cc(Br)c(O)c(C=Nc2ccc(N3CCOCC3)cc2)c1	i	i	i	i	-85.7
NS(=O)(=O)c1ccc(CCNC(=O)CC(c2ccccc2)c2ccccc2)cc1	i	i	?	i	i
